ELG1 genotox = qHTS screen for small molecules that induce genotoxicity in human embryonic kidney (HEK293T) cells expressing luciferase-tagged ELG1; AID 504466, 2011; HEK293T ELG1-luciferase reporter, luminescence, 16 h; Potency, µM (series often up to 46 µM), inactives show at the top dose activity change, positive = activation, usual class: activators; 330,000 compounds, 1.3% hits; also: % of control where 0% means no effect; nearly all actives have a fitted effect of over 60% in size
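Reporter readout depends on ELG1 protein level, which increases with genetic stress. After 16 hr compound exposure at 37 °C, luciferase activity was quantified using ONE-Glo.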
Rab9 prom act = qHTS Assay for Rab9 Promoter Activators | Huh7 Rab9 promoter-luciferase reporter, luminescence, 24 h | Potency, µM (doses to about 9.22 µM), inactives show top-dose activation, negative = inhibition, actives largely listed as activators | 320,000 compounds, 2.8% hits; also: % of control where 0% means no effect; nearly all actives have a fitted effect of over 60% in size
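Huh7 cells stably carrying Rab9 promoter–luciferase reporter, plated 1500 cells/well, compound added after 2 h and incubated 24 h at 37 °C; luciferase luminescence then read after 10 min with detection reagent.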
NPC1 prom act = qHTS Assay for NPC1 Promoter Activators; Huh7 NPC1 promoter luciferase reporter, 24 h; Potency, µM (series often up to 9.22 µM), for inactives: at the highest dose activation, actives largely listed as activators; 320,000 compounds, 2.4% hits; AID 485313, 2010; also: % of control where 0% means no effect; nearly all actives have a fitted effect of over 60% in size
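Huh7 cells stably carrying NPC1 promoter–luciferase, plated in Opti-MEM with 10% FBS for 2 h, were exposed to compound in DMSO for 24 h at 37 °C; luciferase reagent was added for 10 min and luminescence read.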
ELG1 repair inh = qHTS screen for small molecules that inhibit ELG1-dependent DNA repair in human embryonic kidney (HEK293T) cells expressing luciferase-tagged ELG1. HEK293T ELG1-luciferase reporter, luminescence, 16 h; DNA damage induced by 5-fluorouridine. Potency, µM (top dose mostly 46.1 µM), without a hit: top-dose activity change, negative = inhibition, most hits filed as inhibitors. 330,000 compounds, 2.3% hits; also: % is scaled to controls: 0 for no effect and ±100 for the full control effect; nearly all actives have a fitted effect of over 55% in size
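Quantitative HTS, concentration-response format. 2,000 cells/well co-treated with 5-fluorouridine and compound, 16 hr in 5% CO2 at 37 °C; ONE-Glo luminescence read after 30 min.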
FLuc modulator = qHTS profiling assay for firefly luciferase inhibitor/activator using purifed enzyme and Km concentrations of substrates (counterscreen for miR-21 project). purified FLuc, Km substrates, luminescence inhibition. Potency, µM (doses to about 57.5 µM), inactives show at the top dose activity change, negative = inhibition, most hits filed as inhibitors. 360,000 compounds, 6.9% hits;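 also: plate controls were vehicle for no effect and reference inhibitor for full effect; nearly all actives have a fitted effect of over 55% in size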
Target sequence (P08659 whole entry, looked up): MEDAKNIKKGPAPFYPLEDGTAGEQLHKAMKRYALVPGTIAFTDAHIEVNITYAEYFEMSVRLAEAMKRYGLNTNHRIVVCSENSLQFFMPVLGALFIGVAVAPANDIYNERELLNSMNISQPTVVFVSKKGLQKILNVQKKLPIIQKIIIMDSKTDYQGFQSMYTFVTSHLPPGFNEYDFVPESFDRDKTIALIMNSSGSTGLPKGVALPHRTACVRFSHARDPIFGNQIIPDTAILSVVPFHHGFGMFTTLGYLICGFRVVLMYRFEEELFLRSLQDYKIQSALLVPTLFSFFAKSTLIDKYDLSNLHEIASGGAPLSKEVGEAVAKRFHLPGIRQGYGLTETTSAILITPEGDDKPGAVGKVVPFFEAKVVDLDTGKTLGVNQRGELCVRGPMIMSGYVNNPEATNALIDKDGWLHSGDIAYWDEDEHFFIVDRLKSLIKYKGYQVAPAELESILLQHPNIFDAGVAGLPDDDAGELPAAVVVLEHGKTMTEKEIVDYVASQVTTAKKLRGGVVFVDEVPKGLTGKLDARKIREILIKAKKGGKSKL
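Purified P. pyralis luciferase, 10 nM final, with Km-level 10 uM D-luciferin and 10 uM ATP in 50 mM Tris acetate pH 7.5, 10 mM Mg acetate, 0.01% Tween-20, 0.05% BSA; 6-point qHTS titration about 60 µM downward; luminescence read.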
SMN2 splice up = qHTS Assay for Enhancers of SMN2 Splice Variant Expression | HEK293 SMN2-luciferase splicing reporter, luminescence, 30-36 h | 210,000 compounds, 2.8% hits | AID 1458, 2008 | Potency, µM (highest dose often 46.1 µM), for inactives: at the top dose activity change, positive = activation, actives largely listed as activators; also: % of control where 0% means no effect; nearly all actives have a fitted effect of over 55% in size
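qHTS luciferase splicing reporter: luminescence rises when SMN2 exon 7 is included in transfected HEK293 cells. Compound exposure lasted 30-36 h at 37C, with 4.5 mM final sodium butyrate as control, followed by a ONE-Glo read.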
* hit, by the source's call; ? = inconclusive; . = no result given; [ ] = another dose, or the depositor's remark. Compounds with a hit are over-represented: about 9.2% of the library has one in this group of screens. Calls follow the shape of the dose curve; as a rule, active = well fitted curve in the direction sought with a large enough effect; inconclusive = small, poorly fitted or top-dose-only effect, or another doubt; inactive = no such curve, though single readings can be large; an effect the other way counts as inactive or inconclusive. Potency is read from the fitted curve at half-maximal effect.

SMILES | ELG1 genotox | Rab9 prom act | NPC1 prom act | ELG1 repair inh | FLuc modulator | SMN2 splice up
CC1CCN(Cc2nc(-c3ccccc3)no2)CC1 | 5.2µM* | 2.8µM* | 2.8µM* | ? | 12µM* | .
Clc1ccccc1OCc1nnc(-c2ccccc2Br)o1 | ? | ? | 3.5µM* | ? | 12µM* | ?
CC(=O)Oc1ccccc1-c1nc(/C=C/c2ccccc2)no1 | 9.2µM* | ? | 2.8µM* | ? | 11µM* | .
CCOc1ccc(-c2nnc(-c3ccco3)o2)cc1OCC | ? | ? | 30% | ? | ? | -15%
Cc1ccccc1/C=N/Nc1ccnc2cc(Cl)ccc12 | -5% | 1% | 2% | ? | ? | -15%
COc1ccc2c(c1)[nH]c1c(=O)n(Cc3ccccn3)cnc12 | 26% | 4% | 15% | ? | ? | 8%
Clc1cccc(-c2cc3nc4c(c(NCc5ccco5)n3n2)CCCC4)c1 | 16% | 2µM* | 3.5µM* | ? | 5.4µM* | ?
c1ccc(OCCCc2nc(-c3ccccn3)no2)cc1 | 18µM* | 4%[1.84 µM] | ? | ? | ? | ?
CC1CCN(C(=O)c2ccc(-c3ccccc3Cl)o2)CC1 | ? | 0.32µM* | 0.89µM* | ? | 2.1µM* | .
Cc1nc2cc(NC(=O)N3c4ccccc4CC3C)ccc2o1 (stereo not drawn) | 3.3µM* | 0.89µM* | 0.79µM* | ? | 6µM* | 11µM*
CCC1CN(C(=O)N2CCC(C(=O)O)CC2)c2cc(C)ccc2O1 (stereo not drawn) | . | . | . | . | -1% | 10%
NC(=O)c1ccccc1NC(=O)c1ccc2c(c1)OCO2 | ? | 1.8µM* | 1µM* | ? | 7.6µM* | .
Cc1ccc(/C=C/c2onc(C)c2S(=O)(=O)N2CCC(C(=O)N(CCC(C)C)Cc3ccco3)CC2)cc1 | . | . | . | . | 0% | .
O=[N+]([O-])c1cccc(S(=O)(=O)/N=C(/Nc2ccccc2)c2ccccc2)c1 | 0% | . | . | ? | . | .
Cc1noc(C)c1CSCC(=O)Nc1cc(C(F)(F)F)ccc1N1CCOCC1 | 1% | -4% | -1% | -20% | 6% | .
CC1CCN(c2ccc(-c3nc(-c4ccccc4)no3)cc2[N+](=O)[O-])CC1 | . | . | . | . | -6% | .
O=C(Cc1cccs1)Nc1ccc(N2CCOCC2)cc1 | ? | ? | ? | ? | 17µM* | ?
C/C(NC(=O)c1cccs1)=C1\C(=O)C[C@@H]2[C@H]1C2(C)C | ? | ? | ? | ? | 15µM* | .
O=S(=O)(Nc1cccc(-c2ccc(N3CCCCCC3)nn2)c1)c1ccc(C(F)(F)F)cc1 | ? | ? | 23% | ? | 9.5µM* | .
CCOc1ccc(NC(=O)CN(c2ccc([N+](=O)[O-])cc2)S(=O)(=O)c2ccccc2)cc1 | -7% | -5% | -8% | 10µM* | 0% | -13%
CCOc1cc(CNc2ccc(N3CCCC3)cc2)cc(Cl)c1OC | 10% | 20% | 13% | ? | 27µM* | -3%
O=c1c2ccccc2nc(COc2ccccc2)n1/N=C/c1cn[nH]c1-c1ccccc1 | -6% | -11% | -3% | 6.5µM* | 1% | -29%
COc1ccc2oc(=O)c(C(=O)N3CCN(c4ccc(C)cc4)CC3)cc2c1 | . | . | . | . | -1% | -5%
C=CCOC(=O)N[C@H](/C(C(=O)OC)=C(\C)NCc1ccccc1)c1cccc(C(F)(F)F)c1 | . | . | . | . | . | 9%
Cc1cnc(C(=O)Nc2nccs2)cn1 | 24% | 3.2µM* | ? | ? | ? | 8%
SMILES | ELG1 genotox | Rab9 prom act | NPC1 prom act | ELG1 repair inh | FLuc modulator | SMN2 splice up
Nc1ccc2c(c1Cl)C(=O)c1ccc(N)c(Cl)c1C2=O | ? | 2.2µM* | ? | ? | 12µM* | .
CCOc1ccc(NC(=O)CC2C(=O)N(c3cccc(C)c3)C(=O)N2Cc2cccs2)cc1 (stereo not drawn) | . | . | . | . | 1% | .
COCCn1c(-c2ccc(-c3ccc([N+](=O)[O-])cc3Br)o2)nc2c1c(=O)[nH]c(=O)n2CC(C)C | -12% | -5% | -12% | 10µM* | -6% | -12%
O=C(OCC(=O)N1CCOCC1)c1ccc2c(c1)OCCO2 | 7% | 20% | 29% | ? | -18% | 20%
Nc1cc(=O)[nH]c(SCC(=O)c2ccc(O)cc2O)n1 | -1% | -1%[1.84 µM] | -11% | -1% | 7% | .
O=C(CCN1C(=O)/C(=C/c2ccccc2)SC1=S)NCCCN1CCOCC1 | -10% | -5% | -1% | -15% | 5% | .
C=CC[C@@H](Cc1ccc(F)cc1)C(=O)OC[C@@H]1CCCN1C(=O)[C@@H](CC=C)CC(=O)N[C@H](CO)Cc1ccccc1 | -9% | . | . | 21µM* | . | .
Cc1ccc(N2CC(NC(=O)Cc3cccs3)CC2=O)cc1C (stereo not drawn) | . | . | . | . | 2% | .
C=CCOc1c(/C=N\NC(N)=O)cccc1OC | 1% | 0% | -9% | 0% | -1% | .
CCCCc1nnc(NC(=O)c2oc3ccc(OC)cc3c2C)s1 | 9% | 16% | 21% | ? | -25% | .
C/C(=N\NS(=O)(=O)c1ccc([N+](=O)[O-])cc1)c1ccc(NC(=O)c2ccco2)cc1 | ? | 5% | 11% | ? | ? | 18µM*
COC(=O)c1cc(C(=O)Nc2nc3ccccc3[nH]2)cc([N+](=O)[O-])c1 | 0% | 4% | 17% | -27% | 4.8µM* | .
O=C(Nc1cccc(O)c1)c1cc2nc(-c3ccc(Br)cc3)cc(C(F)(F)F)n2n1 | . | . | . | . | -3% | -8%
Cc1cc(NCc2ccccn2)n2c(nc3ccccc32)c1C#N | -6% | -1% | -2% | -5% | 2% | -8%
Cn1c(=O)c(C(=O)Nc2ccccn2)c(O)c2ccccc21 | ? | 2.8µM* | ? | ? | 4.8µM* | .
CC1CN(C(=O)CCC(=O)NCc2ccc(F)cc2)c2cc(Cl)ccc2O1 (stereo not drawn) | . | . | . | . | -9% | .
COc1ccc(NC(=O)c2cc([N+](=O)[O-])ccc2NC(=O)CNCc2ccccn2)c(OC)c1 | -5% | 3% | 3% | -12% | 0% | .
Cc1ccnc(Nc2nc(-c3ccc(Cl)cc3)cs2)c1 | ? | 2.8µM* | 2.8µM* | ? | 2.7µM* | .
COc1ccccc1C(=O)Nc1ccc(C(=O)O)cc1 | 3% | -1% | 0% | 15% | -13% | 9%
Cc1c(C(=O)O)cccc1-c1ccc(/C=C2\SC(=O)NC2=O)o1 | -4% | 19% | 15% | -5% | 5.4µM* | .
